Reference: the supplement of paper PMC10646978
± gives the standard deviation.

Legend:
Conditions in all cases: modulator concentration 10 µM
[1] = test system: RAW-Dual (murine macrophage reporter line); assay: NF-kB reporter (SEAP) activity fold change vs agonist alone; higher = enhanced NF-kB activity
Outline: (§1)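 RAW-Dual murine macrophage reporter cells were plated at 50 000 per well in 384-well plates, pin-transferred compound to 10 μM final, and pre-incubated for 1 hour at 37 °C before a PRR agonist was added and the cells incubated overnight. NF-κB activity was read from supernatant SEAP with QUANTI-Blue at 620 nm absorbance, and IRF activity from Lucia luciferase with QUANTI-Luc by luminescence. Each signal was expressed as fold change by dividing by the mean agonist-only control on the same plate. Two replicate plates were averaged, with errors obtained by propagation.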

[2] = test system: RAW-Dual (murine macrophage reporter line); assay: IRF reporter (Lucia luciferase) activity fold change vs agonist alone; higher = enhanced IRF activity
Outline: as §1

[3] = test system: RAW-Dual (murine macrophage reporter line); assay: viability score (confluency relative to resting cells, overnight) (fraction); higher = more viable, active = viable (0.7 or more)
Outline: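 Two confluency masks, generated with IncuCyte software over all imaged wells, were applied to IncuCyte images of RAW-Dual macrophages. The cells, in 384-well plates, had been exposed overnight to 10 μM final compound. The viability score is confluency as a fraction of resting cells, and a compound met the cutoff only with both masks above 70% of resting cells.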

[4] = agonist: CpG ODN 1826 0.5 ug/mL

Compound	NF-kB reporter [1, 4]	NF-kB reporter ([1]; agonist: LPS 0.1 ug/mL)	NF-kB reporter ([1]; agonist: MPLA […])	IRF reporter ([2]; agonist: 3'3'-cGAMP 10 ug/mL)	IRF reporter ([2]; agonist: LPS 0.1 ug/mL)	IRF reporter ([2]; agonist: MPLA […])	viability score [3]
CCC(=O)Nc1ccc(N2CCOCC2)c(Cl)c1	1.11 ± 0.12	0.945 ± 0.087	1.03 ± 0.052	0.838 ± 0.095	0.982 ± 0.054	1.01 ± 0.11	0.996 (active)
COc1cc(NC(=O)NCc2nc(C)cc(N3CCOCC3)n2)cc(OC)c1	1.33 ± 0.32	1.04 ± 0.053	1.07 ± 0.11	0.886 ± 0.031	1.15 ± 0.14	1.09 ± 0.11	0.982 (active)
Nc1ncnc2c1nc(S)n2C1OC(CO)C(O)C1O (configuration not stated)	0.775 ± 0.061	0.9 ± 0.082	0.951 ± 0.11	0.957 ± 0.051	1.15 ± 0.067	1.27 ± 0.14	1.02 (active)
NC(=O)c1cccnc1	0.89 ± 0.16	0.878 ± 0.33	1.03 ± 0.13	0.912 ± 0.034	0.984 ± 0.22	0.934 ± 0.14	1 (active)
Br.CC(=O)c1cccc(Nc2nc(-c3c(C)nc4cc(C)ccn34)cs2)c1	0.774 ± 0.051	1.16 ± 0.087	1.62 ± 0.095	0.691 ± 0.13	1.17 ± 0.06	2.65 ± 0.53	0.25 (inactive)
CC1CC(=O)C2=C(C1)OC(N)=C(C#N)C2c1ccc(F)cc1 (configuration not stated)	0.894 ± 0.09	1.01 ± 0.1	0.935 ± 0.066	0.874 ± 0.053	1.08 ± 0.077	1.13 ± 0.2	0.982 (active)
CCn1c(C=Nn2cnnc2)nc2ccccc21	0.929 ± 0.11	1.08 ± 0.072	0.943 ± 0.036	0.972 ± 0.23	0.903 ± 0.048	0.911 ± 0.068	0.995 (active)
Br.COc1ccc2c3c1O[C@H]1C[C@@H](O)C=C[C@@]31CCN(C)C2	0.95 ± 0.071	1.03 ± 0.052	0.947 ± 0.024	0.912 ± 0.08	0.995 ± 0.042	1.11 ± 0.14	1.01 (active)
CCOC(=O)Nc1nc(C)c(C(C)=O)s1	0.763 ± 0.059	0.872 ± 0.046	1.12 ± 0.098	0.996 ± 0.058	1.35 ± 0.081	1.44 ± 0.14	1.02 (active)
Cc1ncn(CCNC(=O)Nc2ccc(OC(F)(F)F)cc2)c(=O)c1C	1.14 ± 0.077	1.08 ± 0.088	1.01 ± 0.061	0.901 ± 0.035	1.06 ± 0.05	1.11 ± 0.25	0.998 (active)
CCOc1ccccc1NC(=O)NCCc1csc(-n2nc(C)cc2C)n1	0.996 ± 0.069	1.14 ± 0.096	0.797 ± 0.12	1.12 ± 0.085	0.983 ± 0.061	0.938 ± 0.41	1.01 (active)
O=C(NC1CCN(c2ccc(C(F)(F)F)cn2)C1)c1nc2ccccc2s1 (configuration not stated)	1.09 ± 0.056	1.05 ± 0.088	0.909 ± 0.081	0.953 ± 0.049	1.27 ± 0.076	1.11 ± 0.28	0.983 (active)
CC(C)CCn1c(COc2ccccc2)nc2ccccc21	0.892 ± 0.067	1.02 ± 0.078	0.995 ± 0.028	0.914 ± 0.033	1.04 ± 0.048	1.09 ± 0.1	0.999 (active)
O=C(Cn1ncccc1=O)N1Cc2cnc(N3CCOCC3)nc2C1	0.942 ± 0.082	1.1 ± 0.1	0.938 ± 0.042	0.956 ± 0.058	1.16 ± 0.21	1.09 ± 0.31	0.998 (active)
C=CCNC1=C2C[C@@H](C)C[C@H](OC)[C@H](O)[C@@H](C)/C=C(\C)[C@H](OC(N)=O)[C@@H](OC)/C=C\C=C(/C)C(=O)NC(=CC1=O)C2=O	0.174 ± 0.0095	0.215 ± 0.021	0.413 ± 0.042	1.63 ± 0.15	3.81 ± 0.34	3.4 ± 0.71	0.493 (inactive)
Cl.OC(CCCN1CCCCC1)(c1ccccc1)c1ccccc1	0.856 ± 0.037	0.895 ± 0.088	0.982 ± 0.061	1.63 ± 0.092	1.1 ± 0.3	1.08 ± 0.47	0.998 (active)
O=C(c1ccc(I)cc1)N(C1CCCCC1)C1CCCCC1	0.976 ± 0.1	1.03 ± 0.099	1.09 ± 0.056	0.832 ± 0.044	1.02 ± 0.13	1.18 ± 0.3	0.997 (active)
COc1c(Cl)ccc(Cl)c1C(=O)NCc1ccccc1	0.812 ± 0.13	1.01 ± 0.12	1.06 ± 0.11	1.15 ± 0.03	1.25 ± 0.14	1.33 ± 0.25	1 (active)
Cc1cccc(Sc2nccn3c(=O)n(CC(=O)N4CCN(c5ccccc5)CC4)nc23)c1	0.924 ± 0.081	0.589 ± 0.067	0.664 ± 0.043	0.28 ± 0.024	0.6 ± 0.041	0.733 ± 0.12	0.983 (active)
C[C@@H]1CCN(C(=O)CC#N)C[C@@H]1N(C)c1ncnc2[nH]ccc12	1.14 ± 0.15	0.694 ± 0.24	0.824 ± 0.064	0.337 ± 0.022	0.473 ± 0.098	0.654 ± 0.082	0.992 (active)
O=C(NCC#CCOc1cccc(C(F)(F)F)c1)Nc1c(F)cccc1F	0.921 ± 0.077	1.13 ± 0.12	0.922 ± 0.045	0.994 ± 0.051	1.07 ± 0.17	1.15 ± 0.39	1.01 (active)
Fc1ccc(CN2CCc3c([nH]c4ccccc34)C2)cc1	0.756 ± 0.07	0.707 ± 0.059	1.4 ± 0.12	0.64 ± 0.039	0.974 ± 0.091	2.77 ± 0.34	0.126 (inactive)
CC(C)c1nc(CN(C)C(=O)N[C@H](C(=O)N[C@@H](Cc2ccccc2)C[C@H](O)[C@H](Cc2ccccc2)NC(=O)OCc2cncs2)C(C)C)cs1	0.57 ± 0.047	0.468 ± 0.036	0.8 ± 0.053	1.04 ± 0.14	0.993 ± 0.049	0.92 ± 0.096	1 (active)
O=C(CCCN1CC=C(n2c(=O)[nH]c3ccccc32)CC1)c1ccc(F)cc1	0.788 ± 0.06	0.828 ± 0.078	0.71 ± 0.069	0.975 ± 0.052	0.932 ± 0.15	1.21 ± 0.2	0.276 (inactive)
COc1ccc(-c2[nH]c3ccccc3c2SCCNC(=O)c2ccccc2)cc1	1.12 ± 0.086	1.19 ± 0.072	1.29 ± 0.11	0.832 ± 0.035	1.42 ± 0.14	1.17 ± 0.12	0.966 (active)
O=C(C(Cl)Cl)N1CCN(Cc2ccccc2)CC1	0.881 ± 0.068	0.67 ± 0.077	0.709 ± 0.072	0.712 ± 0.032	1.25 ± 0.18	1.28 ± 0.24	1.01 (active)
